# The supplement of paper PMC8728848
# This excerpt belongs to a sample that is enriched for the strongest signals.
# Columns and labels:
# Assay in all cases: glycan array binding signal (z-score within array); higher = stronger binding
# Gal(a1-3)Gal(b1-4)Glc = conditions: glycan notation: IUPAC condensed, linker removed
# Summary of the method: (§1)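 The Consortium for Functional Glycomics database supplied 3228 glycan arrays, of which those lacking an available protein sequence were dropped. The binding signal, a within-array Z-score, was averaged across arrays of the same protein sequence and across linkers. Negative scores can be read as non-binding.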
# [1] = system: Gal(a1-3)Gal(b1-4)GlcNAc(b1-3)GalNAc; conditions: glycan notation: IUPAC condensed, linker removed
# Summary of the method: as §1
# Gal(a1-3)Gal(b1-4)GlcNAc = conditions: glycan notation: IUPAC condensed, linker removed
# Summary of the method: as §1
# Gal(a1-3)Gal = conditions: glycan notation: IUPAC condensed, linker removed
# Summary of the method: as §1
# [2] = system: Gal(a1-4)Gal(b1-4)GlcNAc(b1-3)Gal(b1-4)Glc; conditions: glycan notation: IUPAC condensed, linker removed
# Summary of the method: as §1
# Gal(a1-3)GalNAc = conditions: glycan notation: IUPAC condensed, linker removed
# Summary of the method: as §1
# [3] = system: Gal(a1-3)Gal(b1-4)[Fuc(a1-3)]GlcNAc(b1-2)Man(a1-3)[Gal(a1-3)Gal(b1-4)[Fuc(a1-3)]GlcNAc(b1-2)Man(a1-6)]Man(b1-4)GlcNAc(b1-4)GlcNAc; conditions: glycan notation: IUPAC condensed, linker removed; mutation: R125K
# Summary of the method: as §1
# [4] = system: Gal(a1-3)Gal(b1-4)[Fuc(a1-3)]GlcNAc; conditions: glycan notation: IUPAC condensed, linker removed; mutation: R125K
# Summary of the method: as §1
# [5] = system: Gal(a1-3)[Gal(a1-4)]Gal(b1-4)GlcNAc; conditions: glycan notation: IUPAC condensed, linker removed
# Summary of the method: as §1
# Gal(a1-4)Gal(b1-4)Gal = conditions: glycan notation: IUPAC condensed, linker removed
# Summary of the method: as §1
# Sequence of PILRb (Mus musculus), Q2YSF2 (Q2YSF2 entry or part of it): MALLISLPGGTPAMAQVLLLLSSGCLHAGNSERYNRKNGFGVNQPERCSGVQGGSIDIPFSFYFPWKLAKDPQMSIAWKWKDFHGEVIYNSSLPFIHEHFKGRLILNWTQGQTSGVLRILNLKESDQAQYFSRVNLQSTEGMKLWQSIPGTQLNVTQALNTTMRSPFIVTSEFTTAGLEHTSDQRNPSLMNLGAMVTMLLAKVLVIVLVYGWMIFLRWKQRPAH
# Sequence of CHT (Homo sapiens) (chain, as listed by the source): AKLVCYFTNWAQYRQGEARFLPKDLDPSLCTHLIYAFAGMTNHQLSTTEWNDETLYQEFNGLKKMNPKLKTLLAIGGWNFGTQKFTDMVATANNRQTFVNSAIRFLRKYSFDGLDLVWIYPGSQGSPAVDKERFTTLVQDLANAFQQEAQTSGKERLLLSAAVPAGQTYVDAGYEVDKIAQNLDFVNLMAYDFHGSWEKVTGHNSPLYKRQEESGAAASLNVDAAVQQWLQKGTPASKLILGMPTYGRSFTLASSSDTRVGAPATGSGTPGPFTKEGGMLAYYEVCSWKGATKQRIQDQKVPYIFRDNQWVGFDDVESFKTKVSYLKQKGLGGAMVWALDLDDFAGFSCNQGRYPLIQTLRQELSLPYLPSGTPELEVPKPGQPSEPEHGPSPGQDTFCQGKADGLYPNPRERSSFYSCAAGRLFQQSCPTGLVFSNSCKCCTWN
# Sequence of C3b (Homo sapiens), P01024 (P01024 23-667): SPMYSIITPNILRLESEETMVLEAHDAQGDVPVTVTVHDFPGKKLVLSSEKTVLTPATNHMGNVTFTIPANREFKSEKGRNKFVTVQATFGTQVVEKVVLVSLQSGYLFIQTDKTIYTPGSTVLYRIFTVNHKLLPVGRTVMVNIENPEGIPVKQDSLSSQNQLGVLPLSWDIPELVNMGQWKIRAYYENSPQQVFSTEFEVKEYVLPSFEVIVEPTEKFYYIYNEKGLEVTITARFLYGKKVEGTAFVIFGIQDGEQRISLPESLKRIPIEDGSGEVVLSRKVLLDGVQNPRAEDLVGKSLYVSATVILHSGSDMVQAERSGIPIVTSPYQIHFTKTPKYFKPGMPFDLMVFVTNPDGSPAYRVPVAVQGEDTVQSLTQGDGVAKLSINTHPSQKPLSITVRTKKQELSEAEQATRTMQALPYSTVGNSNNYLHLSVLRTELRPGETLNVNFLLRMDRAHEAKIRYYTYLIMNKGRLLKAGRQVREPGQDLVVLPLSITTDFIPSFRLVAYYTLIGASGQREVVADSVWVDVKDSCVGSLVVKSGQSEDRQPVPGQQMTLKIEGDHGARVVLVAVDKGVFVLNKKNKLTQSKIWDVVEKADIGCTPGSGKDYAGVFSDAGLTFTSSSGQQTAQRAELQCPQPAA
# Sequence of Avaren (Actinomycete K97) (chain, as listed by the source): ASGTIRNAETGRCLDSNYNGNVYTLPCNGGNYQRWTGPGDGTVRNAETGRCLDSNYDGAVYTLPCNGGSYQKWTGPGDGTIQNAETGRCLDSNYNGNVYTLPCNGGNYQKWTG
# Sequence of 6RG (Lolium perenne), B9U140 (B9U140 entry or part of it): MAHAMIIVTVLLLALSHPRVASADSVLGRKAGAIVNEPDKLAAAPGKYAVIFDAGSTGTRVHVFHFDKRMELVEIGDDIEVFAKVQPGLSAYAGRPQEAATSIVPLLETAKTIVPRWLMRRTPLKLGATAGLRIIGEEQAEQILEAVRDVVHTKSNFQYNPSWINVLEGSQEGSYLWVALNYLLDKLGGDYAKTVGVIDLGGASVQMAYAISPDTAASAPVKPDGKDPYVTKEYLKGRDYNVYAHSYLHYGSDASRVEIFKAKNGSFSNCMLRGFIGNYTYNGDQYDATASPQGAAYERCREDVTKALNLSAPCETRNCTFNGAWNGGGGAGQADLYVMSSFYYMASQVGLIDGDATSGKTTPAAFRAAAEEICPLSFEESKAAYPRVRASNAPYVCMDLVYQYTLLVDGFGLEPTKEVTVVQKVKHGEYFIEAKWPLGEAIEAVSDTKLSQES
# Sequence of PILRa (Mus musculus), Q2YSF3 (Q2YSF3 entry or part of it): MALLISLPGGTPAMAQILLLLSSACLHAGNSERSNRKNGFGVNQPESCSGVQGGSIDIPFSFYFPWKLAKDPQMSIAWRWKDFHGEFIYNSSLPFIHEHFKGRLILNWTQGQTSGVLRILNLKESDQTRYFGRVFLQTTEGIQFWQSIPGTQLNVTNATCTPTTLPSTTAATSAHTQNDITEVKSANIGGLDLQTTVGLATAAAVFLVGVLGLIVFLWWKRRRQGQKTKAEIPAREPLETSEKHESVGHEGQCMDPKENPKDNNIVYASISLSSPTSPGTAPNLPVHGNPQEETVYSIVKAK
# Sequence of wLAT-1A (Homo sapiens), Q01650 (Q01650 whole entry): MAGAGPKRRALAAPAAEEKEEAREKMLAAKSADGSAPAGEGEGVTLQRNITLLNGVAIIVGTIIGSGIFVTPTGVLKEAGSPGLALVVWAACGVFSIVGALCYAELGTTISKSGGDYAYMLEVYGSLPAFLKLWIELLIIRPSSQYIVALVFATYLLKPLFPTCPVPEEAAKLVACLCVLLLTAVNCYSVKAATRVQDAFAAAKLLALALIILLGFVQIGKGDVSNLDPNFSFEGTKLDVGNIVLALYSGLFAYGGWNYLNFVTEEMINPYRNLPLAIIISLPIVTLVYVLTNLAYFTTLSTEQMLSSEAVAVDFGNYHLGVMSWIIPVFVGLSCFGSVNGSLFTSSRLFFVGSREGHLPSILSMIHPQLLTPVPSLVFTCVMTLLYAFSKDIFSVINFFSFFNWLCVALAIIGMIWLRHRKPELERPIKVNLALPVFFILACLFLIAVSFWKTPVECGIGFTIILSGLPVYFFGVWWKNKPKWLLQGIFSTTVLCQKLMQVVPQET
# Sequence of 6RG (Lolium perenne) (chain, as listed by the source): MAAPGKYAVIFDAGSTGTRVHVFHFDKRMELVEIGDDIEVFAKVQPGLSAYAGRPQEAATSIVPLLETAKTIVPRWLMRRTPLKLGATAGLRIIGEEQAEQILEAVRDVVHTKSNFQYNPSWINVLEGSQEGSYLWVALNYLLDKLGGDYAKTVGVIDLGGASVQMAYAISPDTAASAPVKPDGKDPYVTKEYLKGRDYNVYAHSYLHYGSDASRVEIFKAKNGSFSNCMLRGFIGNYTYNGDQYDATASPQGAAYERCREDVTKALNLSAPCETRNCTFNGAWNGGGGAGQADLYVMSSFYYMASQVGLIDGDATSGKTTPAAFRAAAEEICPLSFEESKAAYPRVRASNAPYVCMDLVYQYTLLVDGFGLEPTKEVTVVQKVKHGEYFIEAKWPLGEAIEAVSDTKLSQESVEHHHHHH
# Sequence of Aggrecan (Rattus norvegicus), NP_071526 (chain, as listed by the source): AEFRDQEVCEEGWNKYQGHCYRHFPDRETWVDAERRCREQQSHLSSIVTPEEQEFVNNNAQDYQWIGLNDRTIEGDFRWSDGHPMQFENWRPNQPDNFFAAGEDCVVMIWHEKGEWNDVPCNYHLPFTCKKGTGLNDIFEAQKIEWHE
substance,measurement,setting,value
Avaren (Actinomycete K97),glycan array binding signal (z-score),Gal(a1-3)Gal(b1-4)Glc,0.305
"PILRb (Mus musculus), Q2YSF2",glycan array binding signal (z-score),[1],-0.089
same,glycan array binding signal (z-score),Gal(a1-3)Gal(b1-4)GlcNAc,-0.363
same,glycan array binding signal (z-score),Gal(a1-3)Gal,2.68
"C3b (Homo sapiens), P01024",glycan array binding signal (z-score),Gal(a1-3)Gal(b1-4)Glc,1.67
same,glycan array binding signal (z-score),Gal(a1-3)Gal,2.77
"PILRa (Mus musculus), Q2YSF3",glycan array binding signal (z-score),Gal(a1-3)Gal(b1-4)Glc,0.145
"Aggrecan (Rattus norvegicus), NP_071526",glycan array binding signal (z-score),[2],-0.204
"wLAT-1A (Homo sapiens), Q01650",glycan array binding signal (z-score),Gal(a1-3)GalNAc,0.501
"Siglec-8 (Homo sapiens), Q9NYZ4",glycan array binding signal (z-score),[3],1.51
same,glycan array binding signal (z-score),[4],-0.444
same,glycan array binding signal (z-score),[5],-0.14
6RG (Lolium perenne),glycan array binding signal (z-score),Gal(a1-4)Gal(b1-4)Gal,6.25
CHT (Homo sapiens),glycan array binding signal (z-score),"[5]; mutation: D138V, E140I",-0.162
same,glycan array binding signal (z-score),"Gal(a1-4)Gal(b1-4)Gal; mutation: D138V, E140I",-0.141
"6RG (Lolium perenne), B9U140",glycan array binding signal (z-score),Gal(a1-3)Gal(b1-4)Glc,-0.272
